M18AAP inhibitor: PfM18AAP enzyme inhibition | recombinant PfM18AAP, H-Glu-NHMec fluorogenic cleavage | inhibition, % at 7.35 µM | actives 1.2% (n = 290,000);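 active = inhibition above the campaign mean inhibition over all tested compounds plus 3 SD, cut at about 28% in these data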;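 note: 0% = plate median of test compound wells and 100% = 2 mM ZnCl2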
Rce1 inhib: yeast Ras-converting enzyme inhibition | yeast membranes, quenched prenylated peptide cleavage fluorescence | calls only | actives 0.27% (n = 290,000) | AID 2563;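 active = fall in fluorescence gain of 50% or more versus controls, with final raw signal at or below 3038400; inconclusive = same 50% fall but final raw signal above 3038400; inactive = fall in fluorescence gain under 50%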;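 note: plate controls were neutral control wells for no effect and wells lacking membranes for full effect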
Target sequence (Q03530 whole entry, looked up): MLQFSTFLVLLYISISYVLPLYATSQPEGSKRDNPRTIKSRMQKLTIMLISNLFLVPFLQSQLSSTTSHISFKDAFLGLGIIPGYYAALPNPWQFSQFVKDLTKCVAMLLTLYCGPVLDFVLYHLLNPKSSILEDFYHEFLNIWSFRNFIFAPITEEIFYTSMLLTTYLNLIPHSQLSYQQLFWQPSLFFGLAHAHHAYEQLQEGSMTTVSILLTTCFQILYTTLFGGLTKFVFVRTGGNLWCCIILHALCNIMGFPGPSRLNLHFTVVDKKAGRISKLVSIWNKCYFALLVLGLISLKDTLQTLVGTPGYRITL
Kir21 block: inhibitors of mouse Kir2.1 inward-rectifier potassium channel; P35561; HEK293-Kir2.1, FluxOR thallium flux fluorescence; hits give low values; B-score at 10 µM; actives 0.85% (n = 310,000);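 active = fluorescence ratio B-score at or below minus 3 SD of library scores, with starting-brightness B-score within 2 SD, cut at about -4.2 in these data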;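 note: channel flux triggered by added potassium and thallium sulfate stimulus; B-score of peak minus minimum fluorescence over baseline after thallium stimulus; more negative B-score means stronger Kir2.1 block with less thallium influx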
FID counter: fluorescent intercalator displacement, NS3 helicase counter-screen. DNA fluorescent intercalator displacement, fluorescence. inhibition, % at 7.9 µM. actives 0.17% (n = 290,000); in the data active = inhibition above about 37%;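 note: 0% = vehicle and 100% = reference compound; higher means more ethidium bromide displaced from hairpin DNA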
Starred values were filed as active, the others as inactive; i = inactive; ? = inconclusive; nt = no result shown; + = active, no number. Most compounds without a hit are left out; they make up all but 2.3% or so of the library.

SMILES	M18AAP inhibitor	Rce1 inhib	Kir21 block	FID counter
CC1(CCCN2C(=O)c3ccccc3C2=O)OCCO1	nt	i	-0.53	nt
CCOc1cc(CNCCCN2CCOCC2)cc(Br)c1OCc1ccccc1Cl	0.0	i	-6.28*	39.7*
CN(C)CCCNc1c2c(nc3ccccc13)CCC2	2.8	i	-0.18	52.9*
c1ccc(-c2nnsc2-c2ccccc2)cc1	3.7	i	-3.34	-9.2
Cc1ccc2cc(C)c3nnc(SCC(=O)c4cccs4)n3c2c1C	-2.2	i	-5.11*	-16.0
CC(C)C1COS(=O)(=O)NC1CC(=O)SC(C)(C)C (configuration not stated)	-4.4	i	1.2	-13.4
OCCCNCc1ccc(N(c2ccccc2)c2ccccc2)cc1	3.5	i	-11.6*	15.0
OC1(c2ccc(Cl)cc2)CCN(Cc2c[nH]c3ccccc23)CC1	nt	i	-6.75*	nt
O=C(c1ccc2c(=O)n(Cc3ccc(Cl)cc3)c(=S)[nH]c2c1)N1CCOCC1	-14.3	i	1.65	-38.0
CC(=O)N/N=C(/C)c1ccc(NC(=O)c2csc(C)c2C)cc1	-0.8	i	-1.77	-21.6
O=C(CNS(=O)(=O)c1ccc(F)cc1)N1CCCC1	nt	i	0.53	nt
COc1ccc(CN2CCN(C(=O)c3cccs3)CC2)cc1Br	29.2*	i	-0.39	-10.3
CNC(=S)NNc1nncc2ccccc12	30.1*	i	-0.38	0.7
CCOc1ccc(N(C)c2ccc(/C=C3/SC(=S)NC3=O)cc2)cc1	1.8	i	-2.26	-6.1
CC(OC(=O)CCc1cc(C(C)(C)C)c(O)c(C(C)(C)C)c1)C(=O)NC1CC1 (configuration not stated)	nt	i	-4.3*	nt
Cc1ccc(-c2n[nH]c(=S)n2C)cc1	18.8	i	0.77	-3.3
COC(=O)Oc1c(Br)c(=O)oc2ccccc12	-4.8	i	-4.75*	9.0
Cc1c(N)ccc(-n2nc3ccccc3n2)c1C	nt	i	0.06	nt
CCN1Cc2c(/C=C/c3ccccc3)nc3ccc(OC)cc3c2N(c2cccc(Cl)c2)C1	0.8	i	-13*	-7.9
COc1ccc(CN2C(=O)c3ccc(C(=O)O)cc3C2=O)cc1	0.8	i	0.17	-7.7
c1ccc2c(c1)Sc1ccccc1-n1cnnc1-2	2.0	i	-0.95	-8.7
Cc1ccc2sc(N(CCCN(C)C)C(=O)CCS(=O)(=O)c3ccccc3)nc2c1C	-9.9	i	-2.16	40.7*
Cc1cc(NS(=O)(=O)c2ccccc2)c([N+](=O)[O-])cc1C	-11.1	+	-3.22	0.0
Cc1ccc(CNC(=O)c2cc(Cl)cc(Cl)c2)n1C	18.0	i	2.9	-5.5
C#CCOCCOCCOCCNc1nc(N2CCOCC2)nc(N2CCN(C(=O)[C@H](CCCCN)n3cc([C@@H](N)C(C)CC)nn3)CC2)n1 (some centres not stated)	2.6	i	-0.98	38.3*
SMILES	M18AAP inhibitor	Rce1 inhib	Kir21 block	FID counter
COc1ccc(-c2oc3ccccc3c2C(=O)OCc2ccccc2)cc1	7.8	i	1.36	-5.0
O=C(NCc1n[nH]c(=S)n1-c1ccccc1)c1cccs1	28.3*	i	-0.34	-2.1
O=c1oc(Cc2ccccc2)nc2ccccc12	-1.4	i	-0.62	1.7
CCn1c2ccccc2c2nnc(NN)nc21	31.2*	i	2.48	-3.9
CN1CCN(CCCNC(=O)c2ccc(CSCc3cccc(Cl)c3)o2)CC1	8.4	i	-1.9	28.6
N=c1n(Cc2ccc(Cl)cc2)c2ccccc2n1CC(O)COc1ccccc1 (configuration not stated)	-6.6	i	-9.61*	42.6*
CCOc1ccc(NC(=O)CN(C)S(=O)(=O)c2cccc3cccnc23)cc1	1.1	i	-0.52	-29.6
CCOc1cc(CNCCO)cc(Br)c1OCc1ccc(Cl)cc1	-0.7	i	-17.8*	38.4*
C#CCOc1c(/C=C\c2nc(O)c([N+](=O)[O-])c(=O)[nH]2)cc(Br)cc1OC	7.4	i	0.81	-16.5
c1ccc(CCNc2nc(-c3ccccn3)nc3ccccc23)cc1	-4.2	i	-2.76	0.6
O=S(=O)(Nc1ccc(O)c(NS(=O)(=O)c2ccccc2)c1)c1ccccc1	68.3*	i	-1.27	-9.4
COc1ccc(Cc2n[nH]c(=S)n2Cc2ccccc2)cc1Cl	13.3	i	-4.98*	-21.3
COc1ccc(F)cc1S(=O)(=O)Nc1cc2c3c(c1)CCN3C(=O)CC2	nt	i	0.03	nt
O=C(NC(NNc1ccc([N+](=O)[O-])cc1)(C(F)(F)F)C(F)(F)F)c1ccccc1Cl	2.5	i	0.96	9.6
S=C(NCCSCc1c(Cl)cccc1Cl)Nc1ccccc1	6.8	i	-5.13*	-3.5
OCCN1CCN(C2CCC(c3ccc(F)cc3)c3ccc(F)cc32)CC1 (configuration not stated)	nt	i	-1.49	nt
O=C(NCCN1CCOCC1)C(=O)NCC1OCCN1S(=O)(=O)c1ccccc1 (configuration not stated)	1.0	i	-0.02	-2.8
Cc1cc(-c2ccc(C)c(S(=O)(=O)NCCc3ccc(S(N)(=O)=O)cc3)c2)on1	0.8	i	-1.62	-18.3
CCOc1cc(CNC(C)(C)CO)cc(Br)c1OCc1ccc(Cl)cc1Cl	-1.8	i	-9.38*	38.2*
COc1ccc(Nc2c3c(nc4ccccc24)CCC3)cc1	8.9	i	-12.3*	1.7
Cc1ccc(Cl)cc1NC(=O)CN1CCN(S(=O)(=O)N2CCC(C)CC2)CC1	-6.3	i	-0.35	-43.1
CC1=NN(c2ccccc2)C(=O)/C1=C\c1ccc(Br)s1	24.9	+	0.78	4.1
CCN(CC)Cc1c(O)ccc2c(=O)c(-c3ccccc3OC)coc12	-2.3	+	-0.33	-3.7
CSc1nc(O)c(Nc2cccc(Cl)c2)c(=O)[nH]1	30.8*	i	-1.08	-0.3
Cn1c(Cc2ccccc2)n[nH]c1=S	29.6*	i	0.7	-1.2
SMILES	M18AAP inhibitor	Rce1 inhib	Kir21 block	FID counter
CCOC(=O)c1cnc2ccc(OC)cc2c1Nc1ccc(N2CCN(C)CC2)cc1	-7.0	i	-0.58	43.9*
CC(NCCCOc1cccc2ccccc12)c1ccccc1 (configuration not stated)	-0.4	i	-10.3*	34.5
O=C(Nc1ccc(S(=O)(=O)N2CCOCC2)cc1)C1CCN(S(=O)(=O)c2ccccc2)CC1	nt	i	1.08	nt
COc1ccc2c(c1)c1ncn(CCN3CCNCC3)c(=O)c1n2C	0.9	?	0.46	10.4
CN(C)CCCN(C(=O)c1ccc2c(c1)OCCO2)c1nc2ccc(Cl)cc2s1	-1.8	i	-9.87*	39.7*
CCN(CC)CCN(CC(=O)N(C1CCCCC1)C1CCCCC1)C(=O)c1ccco1	-3.2	i	-4.38*	11.2
